# Experimental data from PubChem BioAssay (EPA / NIEHS).
# Where “and” joins values, the source holds several entries; their conditions need not be identical. Equal entries are not always repeated. Records with an inconclusive call do not appear. More than one record can exist for a structure, and the calls need not agree. Calls of active or inactive are those of the source. How the source made its calls: active means hit-call score of the fitted dose curve at least 0.9, where 1 is the maximum; inconclusive means response in the unintended direction; inactive means score below 0.9.
# Experiments:
# NCBI gene 100848466 = assay: NVS_NR_bPR: NovaScreen (NVS) Nuclear Receptor Binding Assay for bovine Progextron Receptor (PR) (AID 2283343);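 on AC50: actives lower bound radioligand signal below DMSO meaning displacement of the label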
# In short: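 Bovine uterine membrane preparation; radioligand displacement read by scintillation counting 18 h after dosing. Primary screen single concentration, 25 uM, in duplicate; actives followed up in concentration series. Signal loss versus DMSO baseline.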
# [1] = molecular target: human Constitutive Androstane Receptor (CAR), NR1I3 (gene 9970) (UniProt Q14994); assay: NVS_NR_hCAR_Antagonist: NovaScreen (NVS) Nuclear Receptor Binding Assay for human Constitutive Androstane Receptor Antagonism (CAR) (AID 2283344)
# Sequence of human Constitutive Androstane Receptor (CAR), NR1I3 (gene 9970) (Q14994 whole entry, looked up): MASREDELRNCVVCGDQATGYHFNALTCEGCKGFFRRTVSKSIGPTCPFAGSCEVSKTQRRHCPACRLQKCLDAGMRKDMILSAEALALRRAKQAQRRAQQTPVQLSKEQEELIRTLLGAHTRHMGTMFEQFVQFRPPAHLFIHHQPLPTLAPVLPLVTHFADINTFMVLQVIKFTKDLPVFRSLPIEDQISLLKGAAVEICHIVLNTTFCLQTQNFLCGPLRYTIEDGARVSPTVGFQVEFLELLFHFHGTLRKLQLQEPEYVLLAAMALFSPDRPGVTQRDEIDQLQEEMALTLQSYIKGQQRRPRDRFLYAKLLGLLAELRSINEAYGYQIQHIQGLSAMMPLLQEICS
# In short: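 Cell-free TR-FRET binding read 1 h after dosing, antagonist mode; loss of signal versus DMSO baseline. Primary screen in duplicate at a single 25 uM; actives retested in concentration series.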
# [2] = molecular target: Estrogen receptor (Homo sapiens) (UniProt P03372); assay: OT_ER_ERaERa_1440: Odyssey Thera (OT) 24-hour HEK293T Protein-Complementation Assay for Estrogen Receptor-alpha/-alpha Homodimer (AID 2283349);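 further: hits raise fluorescence above DMSO for agonists and antagonists alike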
# Sequence of Estrogen receptor (Homo sapiens) (P03372 whole entry, looked up, the tested form may be a part): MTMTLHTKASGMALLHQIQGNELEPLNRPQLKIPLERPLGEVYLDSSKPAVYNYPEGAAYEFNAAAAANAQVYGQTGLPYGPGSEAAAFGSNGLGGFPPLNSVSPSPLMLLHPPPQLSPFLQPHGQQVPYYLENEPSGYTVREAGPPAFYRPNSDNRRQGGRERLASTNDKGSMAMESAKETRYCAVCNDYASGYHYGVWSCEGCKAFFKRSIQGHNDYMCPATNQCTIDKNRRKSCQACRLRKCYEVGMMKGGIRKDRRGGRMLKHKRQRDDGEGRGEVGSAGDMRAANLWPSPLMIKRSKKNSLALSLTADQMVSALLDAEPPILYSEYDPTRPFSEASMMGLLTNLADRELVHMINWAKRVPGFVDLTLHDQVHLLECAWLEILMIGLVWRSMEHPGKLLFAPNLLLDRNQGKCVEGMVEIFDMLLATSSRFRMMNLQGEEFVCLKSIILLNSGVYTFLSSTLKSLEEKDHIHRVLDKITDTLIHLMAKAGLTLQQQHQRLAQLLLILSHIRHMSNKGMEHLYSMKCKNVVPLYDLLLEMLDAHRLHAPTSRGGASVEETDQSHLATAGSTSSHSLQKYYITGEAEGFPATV
# In short: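 HEK293T cells stably expressing the human ER alpha ligand-binding domain (aa 310-547) as a homodimer PCA were dosed for 24 hours. Fluorescence intensity was read by laser scanning cytometry, and gain of signal was fitted relative to DMSO vehicle.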
# [3] = molecular target: Estrogen receptor (Homo sapiens) (UniProt P03372); assay: OT_ER_ERaERa_0480: Odyssey Thera (OT) 8-hour HEK293T Protein-Complementation Assay for Estrogen Receptor-alpha/-alpha Homodimer (AID 2283351);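 further: rise in fluorescence from reassembled reporter fragments on ERα LBD homodimer in nucleus or whole cell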
# In short: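 Binding reporter in which dimerisation of ERα LBD (aa 310-547) fusions reconstitutes a fluorescent reporter in HEK293T cells. Compounds incubated 8 h; mean fluorescence intensity increase versus DMSO scored.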
# [4] = molecular target: Bile acid receptor (Homo sapiens) (UniProt Q96RI1); assay: NVS_NR_hFXR_Antagonist: NovaScreen (NVS) Nuclear Receptor Binding Assay for human Farnesoid X Receptor Antagonism (FXR) (AID 2283350)
# Sequence of Bile acid receptor (Homo sapiens) (Q96RI1 whole entry, looked up): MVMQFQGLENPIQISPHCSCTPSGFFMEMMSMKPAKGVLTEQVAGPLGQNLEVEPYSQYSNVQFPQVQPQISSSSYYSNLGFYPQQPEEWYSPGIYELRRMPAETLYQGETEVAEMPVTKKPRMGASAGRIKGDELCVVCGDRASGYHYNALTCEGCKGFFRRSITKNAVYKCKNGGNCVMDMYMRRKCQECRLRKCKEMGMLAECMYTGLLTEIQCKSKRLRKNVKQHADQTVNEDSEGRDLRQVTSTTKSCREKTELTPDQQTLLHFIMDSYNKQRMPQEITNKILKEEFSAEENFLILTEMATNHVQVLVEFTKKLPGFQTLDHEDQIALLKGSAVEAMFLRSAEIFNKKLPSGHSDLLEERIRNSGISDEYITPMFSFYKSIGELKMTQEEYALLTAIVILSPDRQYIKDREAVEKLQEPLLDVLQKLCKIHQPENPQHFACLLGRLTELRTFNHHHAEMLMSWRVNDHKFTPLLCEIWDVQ
# In short: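 Cell-free TR-FRET ligand-binding read-out on human FXR (NR1H4) in antagonist mode, measured 1 h after dosing. Primary screen in duplicate at 25 uM, actives retested in concentration series; signal loss scored versus DMSO.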
# [5] = molecular target: T1, Estrogen receptor (Homo sapiens) + Estrogen receptor beta (Homo sapiens) (UniProt P03372+Q92731); assay: OT_ER_ERaERb_0480: Odyssey Thera (OT) 8-hour HEK293T Protein-Complementation Assay for Estrogen Receptor-alpha/-beta Heterodimer (AID 2283352)
# T1 sequence (P03372 whole entry, looked up, the tested form may be a part): as the sequence (P03372 whole entry, looked up, the tested form may be a part) above
# T1 sequence (Q92731 whole entry, looked up, the tested form may be a part): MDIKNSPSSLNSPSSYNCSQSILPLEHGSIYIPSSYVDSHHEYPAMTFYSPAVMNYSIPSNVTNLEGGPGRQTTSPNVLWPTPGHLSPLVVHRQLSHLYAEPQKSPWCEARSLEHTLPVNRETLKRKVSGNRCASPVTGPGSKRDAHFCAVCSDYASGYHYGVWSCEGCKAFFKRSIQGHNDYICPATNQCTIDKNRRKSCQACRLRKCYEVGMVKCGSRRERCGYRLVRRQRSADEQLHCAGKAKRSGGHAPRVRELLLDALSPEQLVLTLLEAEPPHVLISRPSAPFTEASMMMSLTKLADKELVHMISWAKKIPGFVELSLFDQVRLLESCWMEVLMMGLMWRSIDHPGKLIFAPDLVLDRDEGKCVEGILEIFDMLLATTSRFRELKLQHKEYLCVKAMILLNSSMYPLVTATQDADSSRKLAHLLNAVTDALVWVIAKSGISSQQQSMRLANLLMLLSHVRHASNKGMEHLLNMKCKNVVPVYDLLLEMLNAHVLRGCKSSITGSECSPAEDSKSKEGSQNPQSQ
# In short: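 Human HEK293T cells were treated for 8 hours and receptor heterodimerisation was detected through reconstitution of a fluorescent reporter split between ER-alpha and ER-beta ligand-binding domains. Activity was analysed as gain of signal against DMSO.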
# [6] = molecular target: T1, Estrogen receptor (Homo sapiens) + Estrogen receptor beta (Homo sapiens); assay: OT_ER_ERaERb_1440: Odyssey Thera (OT) 24-hour HEK293T Protein-Complementation Assay for Estrogen Receptor-alpha/-beta Homodimer (AID 2283356);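 further: heteromer of ER alpha and ER beta binding domains; hits raise reporter fluorescence and both agonists and antagonists give an increase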
# In short: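 24 h exposure; HEK293T PCA cells with ERα/ERβ LBD fragments; signal rise in nuclear or whole-cell fluorescence over vehicle.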
# [7] = molecular target: Estrogen receptor beta (Homo sapiens) (UniProt Q92731); assay: OT_ER_ERbERb_0480: Odyssey Thera (OT) 8-hour HEK293T Protein-Complementation Assay for Estrogen Receptor-beta/-beta Homodimer (AID 2283357);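 further: active means signal gain over DMSO baseline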
# Sequence of Estrogen receptor beta (Homo sapiens) (Q92731 whole entry, looked up, the tested form may be a part): as above
# In short: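 Fluorescence intensity, nuclear for agonists and nuclear plus cytoplasmic for antagonists, was quantified by laser scanning cytometry versus vehicle after 8 h treatment. The cells were HEK293T stably carrying ER beta LBD fragment-complementation partners.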
# [8] = molecular target: Bile acid receptor (Homo sapiens) (UniProt Q96RI1); assay: NVS_NR_hFXR_Agonist: NovaScreen (NVS) Nuclear Receptor Binding Assay for human Farnesoid X Receptor Agonism (FXR) (AID 2283347)
# In short: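 Cell-free TR-FRET binding assay with extracted human FXR protein, agonist format, read 1 h after dosing. Primary screen at 25 uM single concentration in duplicate, actives retested in concentration series; gain of signal versus DMSO.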
# [9] = molecular target: Estrogen receptor (Homo sapiens) (UniProt P03372); assay: NVS_NR_hER: NovaScreen (NVS) Nuclear Receptor Binding Assay for human Estrogen Receptor (ER) (AID 2283348)
# In short: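 Radioligand competitive displacement binding to estrogen receptor from MCF7 extract, cell-free; 18 h after dosing, scintillation read-out. Primary screen in duplicate at 25 uM; actives followed up in concentration series; loss of signal vs DMSO.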
# [10] = molecular target: Retinoic acid receptor alpha (Homo sapiens) (UniProt P10276); assay: NVS_NR_hRAR_Antagonist: NovaScreen (NVS) Nuclear Receptor Binding Assay for human Retinoic Acid Alpha Receptor Antagonism (RAR) (AID 2283358)
# Sequence of Retinoic acid receptor alpha (Homo sapiens) (P10276 whole entry, looked up): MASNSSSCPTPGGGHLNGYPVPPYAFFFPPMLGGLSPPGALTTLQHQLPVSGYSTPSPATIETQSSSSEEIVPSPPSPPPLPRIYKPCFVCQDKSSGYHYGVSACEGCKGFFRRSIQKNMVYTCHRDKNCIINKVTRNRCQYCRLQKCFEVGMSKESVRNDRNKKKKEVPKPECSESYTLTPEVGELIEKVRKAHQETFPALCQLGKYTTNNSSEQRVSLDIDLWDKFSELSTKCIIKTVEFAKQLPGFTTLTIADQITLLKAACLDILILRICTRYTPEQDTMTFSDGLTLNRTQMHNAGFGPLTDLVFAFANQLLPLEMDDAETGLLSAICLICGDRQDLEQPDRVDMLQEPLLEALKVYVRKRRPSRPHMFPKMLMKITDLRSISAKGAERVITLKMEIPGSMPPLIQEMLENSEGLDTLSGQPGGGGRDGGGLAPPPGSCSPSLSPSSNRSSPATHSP
# In short: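 Cell-free TR-FRET binding assay with extracted human RARalpha in antagonist mode, read 2 h after dosing. Loss of signal was fitted relative to DMSO; the primary screen used 25 uM in duplicate, with concentration series on follow-up.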
# [11] = test system: guinea pig Histamine Receptor (H2), gene 100729734; assay: NVS_GPCR_gH2: NovaScreen (NVS) G Protein-Coupled Receptor Assay for guinea pig Histamine Receptor (H2) (AID 2283342)
# In short: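 Radioligand displacement on guinea pig striatal membranes, 1 h after dosing, filter-based scintillation counting; loss of signal versus DMSO. Single-point screen at 25 uM in duplicate, then concentration-response up to 50 uM.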
# [12] = molecular target: Androgen Receptor/SRC-1 Co-activator, AR (gene 367) (UniProt P10275); assay: OT_AR_ARSRC1_0960: Odyssey Thera (OT) 16-hour HEK293T Protein-Complementation Assay for Androgen Receptor/SRC-1 Co-activator (AID 2283353);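 further: actives raise the signal above DMSO so potency reflects increased AR and SRC-1 complex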
# Sequence of Androgen Receptor/SRC-1 Co-activator, AR (gene 367) (P10275 whole entry, looked up, the tested form may be a part): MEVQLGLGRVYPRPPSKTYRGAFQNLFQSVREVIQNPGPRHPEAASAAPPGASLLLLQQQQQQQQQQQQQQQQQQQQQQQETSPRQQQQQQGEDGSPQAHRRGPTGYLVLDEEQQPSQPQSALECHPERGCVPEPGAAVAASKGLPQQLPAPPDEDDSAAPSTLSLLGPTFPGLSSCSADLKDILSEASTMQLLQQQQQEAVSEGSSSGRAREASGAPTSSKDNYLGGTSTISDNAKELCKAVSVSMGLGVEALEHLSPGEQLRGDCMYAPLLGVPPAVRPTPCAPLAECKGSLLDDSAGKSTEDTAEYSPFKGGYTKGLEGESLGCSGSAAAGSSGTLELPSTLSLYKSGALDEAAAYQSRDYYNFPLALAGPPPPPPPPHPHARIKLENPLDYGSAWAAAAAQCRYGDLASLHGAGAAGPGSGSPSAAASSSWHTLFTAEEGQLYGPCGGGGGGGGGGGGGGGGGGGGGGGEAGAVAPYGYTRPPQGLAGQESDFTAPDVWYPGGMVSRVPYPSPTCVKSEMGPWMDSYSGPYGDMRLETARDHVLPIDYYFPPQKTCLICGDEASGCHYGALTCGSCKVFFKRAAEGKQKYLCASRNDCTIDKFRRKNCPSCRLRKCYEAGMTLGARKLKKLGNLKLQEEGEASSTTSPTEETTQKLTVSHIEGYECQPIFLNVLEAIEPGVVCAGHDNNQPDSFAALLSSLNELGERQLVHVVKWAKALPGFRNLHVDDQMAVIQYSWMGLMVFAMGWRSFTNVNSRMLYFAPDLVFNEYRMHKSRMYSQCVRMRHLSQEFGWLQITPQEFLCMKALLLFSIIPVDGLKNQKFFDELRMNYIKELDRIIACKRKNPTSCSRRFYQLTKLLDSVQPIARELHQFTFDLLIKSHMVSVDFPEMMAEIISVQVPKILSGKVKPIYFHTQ
# In short: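 Interaction of AR with SRC-1 was followed by YFP fragment complementation in HEK293T cells after 16 h of dosing. Gain of nuclear-over-cytoplasmic 488 nm fluorescence against DMSO controls defined activity.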
# [13] = molecular target: Androgen Receptor/SRC-1 Co-activator, AR (gene 367) (UniProt P10275); assay: OT_AR_ARSRC1_0480: Odyssey Thera (OT) 8-hour HEK293T Protein-Complementation Assay for Androgen Receptor/SRC-1 Co-activator (AID 2283354);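 further: hits raise the complementation signal above DMSO so AC50 marks enhancers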
# In short: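 HEK293T cells stably expressing AR and SRC-1 fused to Venus YFP fragments, imaged 8 h after dosing. Complementation fluorescence scored as nuclear/cytoplasmic ratio at 488 nm in at least 400 cells per image; gain fitted versus DMSO.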
# [14] = molecular target: rat Mineralocorticoid Receptor (MR), Nr3c2 (gene 25672) (UniProt P22199); assay: NVS_NR_rMR: NovaScreen (NVS) Nuclear Receptor Binding Assay for rat Mineralocorticoid Receptor (MR) (AID 2283355)
# Sequence of rat Mineralocorticoid Receptor (MR), Nr3c2 (gene 25672) (P22199 whole entry, looked up): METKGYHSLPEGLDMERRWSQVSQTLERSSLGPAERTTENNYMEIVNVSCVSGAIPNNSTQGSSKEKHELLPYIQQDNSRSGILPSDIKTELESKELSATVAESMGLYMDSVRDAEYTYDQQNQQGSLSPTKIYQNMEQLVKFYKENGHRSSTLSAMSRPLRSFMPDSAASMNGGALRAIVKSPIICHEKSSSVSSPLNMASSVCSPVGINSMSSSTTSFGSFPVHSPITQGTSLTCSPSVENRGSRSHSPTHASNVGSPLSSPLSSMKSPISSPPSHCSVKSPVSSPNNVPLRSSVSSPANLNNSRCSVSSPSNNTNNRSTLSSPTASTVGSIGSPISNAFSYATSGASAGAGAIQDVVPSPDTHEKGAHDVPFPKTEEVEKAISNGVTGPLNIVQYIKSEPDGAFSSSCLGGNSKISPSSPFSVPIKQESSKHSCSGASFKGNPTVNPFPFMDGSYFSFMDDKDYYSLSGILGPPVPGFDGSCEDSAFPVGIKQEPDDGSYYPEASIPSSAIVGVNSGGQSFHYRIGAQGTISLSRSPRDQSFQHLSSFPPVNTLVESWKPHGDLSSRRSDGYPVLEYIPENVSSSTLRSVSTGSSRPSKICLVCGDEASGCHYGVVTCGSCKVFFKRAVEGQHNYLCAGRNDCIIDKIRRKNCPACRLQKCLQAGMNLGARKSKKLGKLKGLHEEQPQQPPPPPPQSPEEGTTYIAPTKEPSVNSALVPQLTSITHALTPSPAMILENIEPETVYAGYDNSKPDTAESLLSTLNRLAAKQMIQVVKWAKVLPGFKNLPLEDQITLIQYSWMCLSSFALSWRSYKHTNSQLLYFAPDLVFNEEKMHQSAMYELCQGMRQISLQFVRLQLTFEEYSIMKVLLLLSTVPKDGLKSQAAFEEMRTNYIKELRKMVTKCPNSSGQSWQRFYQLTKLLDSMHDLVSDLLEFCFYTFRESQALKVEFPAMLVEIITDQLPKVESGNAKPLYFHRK
# In short: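 Cell-free radioligand binding to mineralocorticoid receptor from adrenalectomized rat brain supernatant, scintillation counting after 24 h. Primary screen in duplicate at 25 uM; actives retested in concentration series. Loss of specific binding versus DMSO.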
smiles,measurement,setting,value
CNC(=O)ON=CC(C)(C)SC,outcome,NCBI gene 100848466,inactive
same,outcome,[1],inactive
same,outcome,[2],inactive
same,outcome,[3],inactive
C#CCOS(=O)OC1CCCCC1Oc1ccc(C(C)(C)C)cc1 (stereo unspecified),outcome,NCBI gene 100848466,inactive
same,outcome,[1],inactive
same,outcome,[2],inactive
same,outcome,[4],inactive
same,outcome,[3],inactive
same,outcome,[5],inactive
same,outcome,[6],inactive
same,outcome,[7],inactive
COP(=S)(OC)Oc1nc(Cl)c(Cl)cc1Cl,AC50,NCBI gene 100848466,17.3 µM (active)
same,outcome,[8],inactive
same,outcome,[9],inactive
same,outcome,[2],inactive
same,outcome,[3],inactive
same,outcome,[5],inactive
same,outcome,[6],inactive
same,outcome,[7],inactive
same,outcome,[10],inactive
COC(=O)c1ccccc1C(=O)OC,outcome,[11],inactive
same,outcome,NCBI gene 100848466,inactive
same,outcome,[1],inactive
same,outcome,[8],inactive
same,outcome,[2],inactive
same,outcome,[4],inactive
same,outcome,[3],inactive
same,outcome,[5],inactive
same,outcome,[6],inactive
same,outcome,[7],inactive
same,outcome,[10],inactive
CS/C(C)=N/OC(=O)N(C)SN(C)C(=O)O/N=C(\C)SC,outcome,[1],inactive
same,outcome,[2],inactive
same,outcome,[3],inactive
same,AC50,[12],78.2 µM (active)
same,AC50,[13],72.2 µM (active)
same,outcome,[6],inactive
same,outcome,[7],inactive
N#Cc1cc(Br)c(O)c(Br)c1,outcome,[1],inactive
same,outcome,[9],inactive
same,outcome,[2],inactive
same,outcome,[4],inactive
same,outcome,[3],inactive
same,outcome,[12],inactive
same,outcome,[13],inactive
O=C(O)c1nc(Cl)ccc1Cl,outcome,[2],inactive
same,outcome,[3],inactive
COc1nc(C)nc(NC(=O)NS(=O)(=O)c2ccccc2Cl)n1,outcome,[9],inactive
N#Cc1nn(-c2c(Cl)cc(C(F)(F)F)cc2Cl)c(N)c1S(=O)C(F)(F)F (stereo unspecified),outcome,[8],inactive
same,outcome,[2],inactive
same,outcome,[3],inactive
same,AC50,[12],22.7 µM (active)
same,outcome,[13],inactive
same,outcome,[6],inactive
same,outcome,[10],inactive
O=C(O)COc1nc(Cl)c(Cl)cc1Cl,outcome,[1],inactive
same,outcome,[2],inactive
same,outcome,[3],inactive
COC(=O)C=C(C)OP(=O)(OC)OC,outcome,[2],inactive
same,outcome,[3],inactive
same,outcome,[5],inactive
same,outcome,[6],inactive
CCON=C(CC)C1=C(O)CC(c2c(C)cc(C)cc2C)CC1=O (stereo unspecified),outcome,[1],inactive
same,outcome,[2],inactive
same,outcome,[3],inactive
same,outcome,[12],inactive
same,outcome,[10],inactive
Fc1ccc(Oc2ccnc3cc(Cl)cc(Cl)c23)cc1,outcome,[2],inactive
same,outcome,[3],inactive
same,outcome,[5],inactive
same,outcome,[6],inactive
same,outcome,[7],inactive
CCNc1nc(Cl)nc(NCC)n1,outcome,[1],inactive
same,outcome,[2],inactive
same,outcome,[3],inactive
same,outcome,[5],inactive
same,outcome,[6],inactive
same,outcome,[7],inactive
C=CCC1=C(C)[C@@H](OC(=O)[C@@H]2[C@@H](C=C(C)C)C2(C)C)CC1=O,outcome,[2],inactive
same,outcome,[3],inactive
CCOC(=O)C(Cl)Cc1cc(-n2nc(C)n(C(F)F)c2=O)c(F)cc1Cl (stereo unspecified),outcome,[2],inactive
same,outcome,[3],inactive
same,outcome,[7],inactive
CC(C)(C)c1ccc(CSc2cnn(C(C)(C)C)c(=O)c2Cl)cc1,outcome,[2],inactive
same,outcome,[3],inactive
same,outcome,[5],inactive
same,outcome,[6],inactive
same,outcome,[7],inactive
CCc1nn(C)c(C(=O)NCc2ccc(C(C)(C)C)cc2)c1Cl,outcome,[8],inactive
same,outcome,[2],inactive
same,outcome,[3],inactive
same,outcome,[5],inactive
same,outcome,[6],inactive
same,outcome,[7],inactive
Cc1cc(Cl)ccc1OCC(=O)O,outcome,[9],inactive
same,outcome,[2],inactive
same,outcome,[3],inactive
same,outcome,[12],inactive
same,outcome,[13],inactive
COc1nc(C)nc(NC(=O)NS(=O)(=O)c2ccccc2CCC(F)(F)F)n1,outcome,[1],inactive
CCCN(CCC)c1c([N+](=O)[O-])cc(S(N)(=O)=O)cc1[N+](=O)[O-],AC50,[1],526 nM (active) and 6.79 µM (active)
same,outcome,[9],inactive
same,outcome,[2],inactive
same,AC50,[4],26.4 µM (active)
same,outcome,[4],inactive
same,outcome,[3],inactive
same,outcome,[6],inactive
CC(C)Oc1cc(-n2nc(C(C)(C)C)oc2=O)c(Cl)cc1Cl,outcome,[2],inactive
same,outcome,[3],inactive
same,outcome,[5],inactive
same,AC50,[12],31.3 µM (active)
same,outcome,[13],inactive
same,outcome,[6],inactive
same,outcome,[7],inactive
CC1=C(C(=O)Nc2ccccc2)SCCO1,outcome,[2],inactive
same,outcome,[5],inactive
same,outcome,[12],inactive
same,outcome,[13],inactive
same,outcome,[6],inactive
same,outcome,[7],inactive
CC(C)C1(C)N=C(c2nc3ccccc3cc2C(=O)O)NC1=O (stereo unspecified),outcome,[2],inactive
same,outcome,[4],inactive
same,outcome,[3],inactive
same,outcome,[5],inactive
same,outcome,[6],inactive
same,outcome,[7],inactive
COc1cnc(OC)n2nc(NS(=O)(=O)c3c(OCC(F)F)cccc3C(F)(F)F)nc12,outcome,[9],inactive
same,outcome,[2],inactive
same,outcome,[3],inactive
same,outcome,[5],inactive
same,outcome,[7],inactive
COC(=O)N(OC)c1ccccc1COc1ccn(-c2ccc(Cl)cc2)n1,outcome,[1],inactive
same,outcome,[2],inactive
same,outcome,[3],inactive
same,outcome,[5],inactive
same,outcome,[6],inactive
same,outcome,[7],inactive
COc1nc(NC(C)C)nc(NC(C)C)n1,outcome,[2],inactive
same,outcome,[3],inactive
same,outcome,[5],inactive
same,outcome,[6],inactive
same,outcome,[7],inactive
COC(=O)C(C)Oc1ccc(Oc2ccc(Cl)cc2Cl)cc1 (stereo unspecified),outcome,[14],inactive
same,outcome,[7],inactive
COP(N)(=O)SC (stereo unspecified),outcome,[1],inactive
same,outcome,[2],inactive
same,outcome,[4],inactive
same,outcome,[5],inactive
same,outcome,[6],inactive
same,outcome,[7],inactive
same,outcome,[10],inactive
Cc1ccc(-c2c(Cl)nc(C#N)n2S(=O)(=O)N(C)C)cc1,outcome,[1],inactive
same,outcome,[9],inactive
same,outcome,[2],inactive
same,outcome,[3],inactive
same,outcome,[5],inactive
same,AC50,[12],27.1 µM (active)
same,outcome,[13],inactive
same,outcome,[6],inactive
same,outcome,[7],inactive
CCOc1cc(Oc2ccc(C(F)(F)F)cc2Cl)ccc1[N+](=O)[O-],outcome,[2],inactive
same,outcome,[3],inactive
same,outcome,[5],inactive
same,outcome,[6],inactive
same,outcome,[7],inactive
